Data as given in PubChem BioAssay (NCATS).
Records with an inconclusive call do not appear. Where a call stands in place of a potency, no number is given. The source made the active and inactive calls. Unless noted, calls come from the whole dose curve; as a rule, active = well fitted curve in the direction sought with a large enough effect; inconclusive = small, poorly fitted or top-dose-only effect, or another doubt; inactive = no such curve, though single readings can be large; an effect the other way counts as inactive or inconclusive.

Tests used:
[1] = Confirmation and Secondary Assay for Modulators of Hemoglobin Beta Chain Splicing at IVS2 654 locus (AID 910);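 note: HeLa cells stably carrying EGFP split by mutant beta-globin IVS2-654 intron; per-well total GFP intensity by laser scanning cytometry after 2-day treatment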
Outline: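 Readout: per-well total peak green fluorescence (488 nm ex, 500–520 nm em) from objects 5–250 µm, reflecting correct splicing of an EGFP-654 reporter. Compounds were applied for 2 days at 37 °C to overnight-plated HeLa EGFP-654 cells; controls were DMSO and 500 nM IVS2-654 PNA.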

[2] = target: ATP-dependent DNA helicase Q1 (Homo sapiens) (UniProt P46063); experiment: qHTS Validation Assay for Inhibitors of RecQ-Like Dna Helicase 1 (RECQ1) (AID 2353)
Outline: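 50 nM RECQ1T1 preincubated 15 min with compound in Tris pH 8.0 buffer with MgCl2, DTT, Tween-20 and 2.5 ug/ml poly(dI-dC); started with 200 nM TAMRA/BHQ-2 forked duplex and 2 mM ATP. Unwinding read as fluorescence (525/598 nm), two reads 2 h apart.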

[3] = target: M-phase phosphoprotein 8 (Homo sapiens) (UniProt Q99549); experiment: qHTS Validation Assay for Inhibitors for MPP8 Chromodomain Interactions with Methylated Histone Tails (AID 488949);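 note: 50 nM MPP8 with 50 nM peptide preformed then compounds added for 30 min; AlphaScreen signal from MPP8 chromodomain bound to biotinylated H3K9me3 peptide; top concentration of the series differs between compounds; nearly all actives have a fitted effect of over 55% in size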
M-phase phosphoprotein 8 (Homo sapiens), sequence (Q99549 whole entry, looked up): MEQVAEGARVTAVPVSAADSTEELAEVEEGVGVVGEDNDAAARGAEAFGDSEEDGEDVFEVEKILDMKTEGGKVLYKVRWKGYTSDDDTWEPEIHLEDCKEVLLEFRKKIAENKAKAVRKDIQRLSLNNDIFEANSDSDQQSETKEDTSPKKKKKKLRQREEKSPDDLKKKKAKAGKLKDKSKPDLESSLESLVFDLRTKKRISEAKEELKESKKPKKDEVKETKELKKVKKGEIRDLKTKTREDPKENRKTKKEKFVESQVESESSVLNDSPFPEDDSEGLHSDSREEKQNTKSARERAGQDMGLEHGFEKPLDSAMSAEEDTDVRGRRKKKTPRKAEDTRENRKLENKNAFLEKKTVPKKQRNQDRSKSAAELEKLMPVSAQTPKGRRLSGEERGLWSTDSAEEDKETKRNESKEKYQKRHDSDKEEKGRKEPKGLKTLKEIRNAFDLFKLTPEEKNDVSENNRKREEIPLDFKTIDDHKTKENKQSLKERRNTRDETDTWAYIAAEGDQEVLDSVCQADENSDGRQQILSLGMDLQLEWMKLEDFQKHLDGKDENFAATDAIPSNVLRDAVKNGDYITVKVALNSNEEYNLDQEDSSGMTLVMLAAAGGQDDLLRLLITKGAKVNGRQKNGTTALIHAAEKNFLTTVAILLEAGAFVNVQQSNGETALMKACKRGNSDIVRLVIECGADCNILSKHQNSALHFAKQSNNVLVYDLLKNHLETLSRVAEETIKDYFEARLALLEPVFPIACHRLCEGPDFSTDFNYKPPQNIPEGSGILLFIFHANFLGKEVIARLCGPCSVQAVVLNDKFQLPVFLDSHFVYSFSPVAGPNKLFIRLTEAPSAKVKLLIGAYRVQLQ
Outline: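 Chemiluminescent proximity assay: histidine-tag capture via nickel acceptor beads, biotin peptide via streptavidin donor beads. Protein and peptide each at 50 nM, pH 7.4, with 30 min incubations at room temperature for complex formation, compound exposure and bead binding.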

[4] = target: Methanococcus maripaludis chaperonin (MmCpn) (UniProt Q6LX38); experiment: High-Throughput Screening for Modulators of Cytosolic Chaperonin Activity: MmCpn Primary Screen (AID 488978)
Outline: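 HTRF readout (320 nm excitation, 590/665 nm emission) of ADP generated by 50 nM MmCpn hydrolysing 30 uM ATP during 10 min at 37C; compound preincubated 5 min RT.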

[5] = target: T1, Hexokinase-4 (Homo sapiens) + Glucokinase regulatory protein (Homo sapiens) (UniProt P35557+Q14397); experiment: qHTS assay for inhibitors of recombinant human GCK-GKRP interaction: Diaphorase-coupled assay (AID 743205)
T1 sequence (P35557 whole entry, looked up): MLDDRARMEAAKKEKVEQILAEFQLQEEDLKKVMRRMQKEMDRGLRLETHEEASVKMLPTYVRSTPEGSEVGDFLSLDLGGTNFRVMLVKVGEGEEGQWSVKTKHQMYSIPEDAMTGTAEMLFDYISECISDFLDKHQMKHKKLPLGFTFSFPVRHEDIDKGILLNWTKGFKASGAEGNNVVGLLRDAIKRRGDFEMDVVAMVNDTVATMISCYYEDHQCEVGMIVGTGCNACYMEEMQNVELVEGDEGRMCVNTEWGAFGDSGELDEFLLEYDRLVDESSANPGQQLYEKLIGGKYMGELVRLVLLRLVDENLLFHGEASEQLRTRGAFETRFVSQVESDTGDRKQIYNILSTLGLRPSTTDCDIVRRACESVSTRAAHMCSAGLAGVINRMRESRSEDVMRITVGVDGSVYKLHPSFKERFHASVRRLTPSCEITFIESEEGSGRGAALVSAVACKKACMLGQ
T1 sequence (Q14397 whole entry, looked up): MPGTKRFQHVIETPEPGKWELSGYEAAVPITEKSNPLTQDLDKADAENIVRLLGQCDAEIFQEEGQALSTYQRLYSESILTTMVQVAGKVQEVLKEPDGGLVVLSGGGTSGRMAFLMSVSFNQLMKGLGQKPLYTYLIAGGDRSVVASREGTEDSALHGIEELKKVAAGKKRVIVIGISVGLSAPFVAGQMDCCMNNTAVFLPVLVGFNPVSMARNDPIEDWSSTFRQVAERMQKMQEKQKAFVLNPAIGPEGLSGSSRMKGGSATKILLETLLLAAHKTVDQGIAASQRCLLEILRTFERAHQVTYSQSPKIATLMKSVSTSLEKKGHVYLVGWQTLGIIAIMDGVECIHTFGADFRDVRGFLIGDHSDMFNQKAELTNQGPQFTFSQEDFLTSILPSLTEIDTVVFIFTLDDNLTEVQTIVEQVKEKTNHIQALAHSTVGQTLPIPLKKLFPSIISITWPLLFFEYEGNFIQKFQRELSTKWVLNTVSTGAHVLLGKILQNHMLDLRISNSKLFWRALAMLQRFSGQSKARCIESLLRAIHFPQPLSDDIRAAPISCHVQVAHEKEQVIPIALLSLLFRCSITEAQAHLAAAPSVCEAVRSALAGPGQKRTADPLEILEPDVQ
Outline: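 Signal derives from resorufin generated by diaphorase, linked to GCK turnover of glucose (5 mM) and ATP (0.4 mM). Enzyme complex was added after a 20-minute compound preincubation and monitored for 30 minutes.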

[6] = target: T1, Hexokinase-4 (Homo sapiens) + Glucokinase regulatory protein (Homo sapiens); experiment: qHTS assay for inhibitors of recombinant human GCK-GKRP interaction: ADP-Glo assay (AID 743206)
Outline: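 GST-GCK and FLAG-GKRP (15 nM each in the dispensed mix, with 2 uM S6P) react with 0.4 mM ATP and 5 mM glucose (final) in Hepes pH 7.6 for 60 min at room temperature. ADP is measured by ADP-Glo luminescence.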

[7] = target: T1, Hexokinase-4 (Homo sapiens) + Glucokinase regulatory protein (Homo sapiens); experiment: qHTS assay for inhibitors of recombinant human GCK-GKRP interaction: HTRF assay (AID 743207)
Outline: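 Titration screening format: recombinant GST-GCK and FLAG-GKRP at 5 nM, S6P at 2 uM, labelled anti-tag antibodies, 60 min at RT, dual-wavelength HTRF readout.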

[8] = target: Parathyroid hormone/parathyroid hormone-related peptide receptor (Homo sapiens) (UniProt Q03431); experiment: qHTS for PTHR1 Agonists: Optimization Screen against the NCGC LOPAC library (AID 1347079);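 note: GloSensor cAMP luminescence in HEK-293 GP2 cells expressing human PTHR1 with IBMX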
Parathyroid hormone/parathyroid hormone-related peptide receptor (Homo sapiens), sequence (Q03431 whole entry, looked up): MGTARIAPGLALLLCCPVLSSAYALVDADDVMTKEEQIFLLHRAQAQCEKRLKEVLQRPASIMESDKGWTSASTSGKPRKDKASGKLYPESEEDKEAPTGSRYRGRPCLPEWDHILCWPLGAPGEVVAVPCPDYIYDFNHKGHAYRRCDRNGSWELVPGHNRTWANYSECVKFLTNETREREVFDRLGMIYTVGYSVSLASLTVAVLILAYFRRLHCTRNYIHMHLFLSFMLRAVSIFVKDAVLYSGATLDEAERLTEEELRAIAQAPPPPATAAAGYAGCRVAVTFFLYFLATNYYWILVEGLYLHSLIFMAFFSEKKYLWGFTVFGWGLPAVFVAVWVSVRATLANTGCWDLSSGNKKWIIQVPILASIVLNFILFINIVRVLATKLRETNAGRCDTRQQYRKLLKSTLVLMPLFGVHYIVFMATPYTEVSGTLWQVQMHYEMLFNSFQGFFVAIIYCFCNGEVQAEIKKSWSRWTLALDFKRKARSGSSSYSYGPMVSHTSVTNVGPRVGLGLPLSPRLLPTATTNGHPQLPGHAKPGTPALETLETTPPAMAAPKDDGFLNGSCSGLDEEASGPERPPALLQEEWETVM
Outline: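 Compounds were tested across a qHTS titration. PTHR1-expressing GP2 cells report cAMP rises via GloSensor luminescence after 1 hr compound exposure at 37C with IBMX present.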

[9] = target: N-terminal Xaa-Pro-Lys N-methyltransferase 1 (Homo sapiens) (UniProt Q9BV86); experiment: qHTS Assay for Inhibitors of N-terminal methyltransferase 1 (NTMT1): LOPAC validation of the NTMT1 SAHH-coupled ThioGlo3 Assay (AID 1347143);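 note: SAH from peptide methylation measured as thiol fluorescence via SAHH coupling and ThioGlo3; nearly all actives have a fitted effect of over 70% in size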; note: potency is the fitted concentration of half-maximal effect
N-terminal Xaa-Pro-Lys N-methyltransferase 1 (Homo sapiens), sequence (Q9BV86 whole entry, looked up): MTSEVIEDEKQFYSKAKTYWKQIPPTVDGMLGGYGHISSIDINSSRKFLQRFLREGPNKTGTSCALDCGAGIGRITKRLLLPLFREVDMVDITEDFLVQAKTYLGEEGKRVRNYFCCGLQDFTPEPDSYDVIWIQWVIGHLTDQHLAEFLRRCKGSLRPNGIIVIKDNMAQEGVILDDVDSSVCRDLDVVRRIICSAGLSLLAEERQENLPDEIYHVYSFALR
Outline: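 Inhibition of NTMT1 methylation of peptide SPKRIA is followed by converting SAH with SAHH and labelling the released thiol with ThioGlo3. Plates are read at 340/450nm before and 30 min after reagent addition, both at room temperature.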

[10] = test system: Zika virus NS2B-NS3 protease (unlinked); experiment: Optimization of GU AMC qHTS for Zika virus inhibitors: Unlinked NS2B-NS3 protease assay (AID 1347151); note: series mostly up to about 52 µM; nearly all actives have a fitted effect of over 80% in size
Outline: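 In this qHTS, compounds acted on 25 nM unlinked Zika NS2B–NS3 in pH 8.0 Tris/Tween buffer. Cleavage of an AMC peptide ran 15 min at room temperature, to about 20% conversion.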

[11] = test system: Zika virus NS2B-NS3 protease; experiment: Primary screen GU AMC qHTS for Zika virus inhibitors (AID 1347154); note: nearly all actives have a fitted effect of over 70% in size
Outline: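 Fluorogenic AMC-substrate cleavage by noncovalent NS2B-NS3 protease complex (25 nM, pH 8.0 Tris buffer with Tween 20) followed for 15 minutes at room temperature (~20% conversion). Percent inhibition from ex340/em450 signal change, fitted by 4-parameter Hill equation.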

[12] = test system: Zika virus NS2B-NS3 protease (unlinked complex); experiment: Primary screen GU Rhodamine qHTS for Zika virus inhibitors: Unlinked NS2B-NS3 protease assay (AID 1347159); note: nearly all actives have a fitted effect of over 60% in size
Outline: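 A qHTS format was used, with compound concentrations ranging up to 114 microM. Each compound was preincubated with 25 nM NS2B-NS3 protease, and the substrate was then added at 1.5 microM. Curves were fitted with a 4-parameter Hill model.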

[13] = test system: Zika virus NS2B-NS3 protease (linked construct); experiment: Primary screen NINDS Rhodamine qHTS for Zika virus inhibitors (AID 1347160); note: nearly all actives have a fitted effect of over 55% in size
Outline: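 Kinetic fluorescence (Ex 480 nm, Em 540 nm) over 15 min with 1.5 microM Rhodamine110 peptide and 25 nM linked protease.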

[14] = target: Lysine-specific demethylase 5B (Homo sapiens) (UniProt Q9UGL1); experiment: Optimization screen for KDM5B Histone Demethylases FDH coupled qHTS against the LOPAC library (AID 1347166)
Outline: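 KDM5BDeltaAP (200nM final) preincubated 10 min with compound, then 12.5uM H3K4Me3, 25uM a-ketoglutarate, ascorbate, Fe(II), NAD+ and FDH added; 50mM HEPES pH 7.5, 0.01% Tween-20. NADH fluorescence (340/450 nm) change over 30 min, room temperature.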

[15] = qHTS for inhibitors of adenylyl cyclases using a fission yeast platform: a pilot screen against the NCATS LOPAC library (AID 1347410)
Outline: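 Inhibition of GNAS-stimulated AC9 activity in S. pombe was inferred from derepression of a PKA-repressed fbp1-GFP reporter, measured as cytometric fluorescence after 18 h at 30C with compounds at up to 57 µM.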

[16] = target: Single-stranded DNA cytosine deaminase (Homo sapiens) (UniProt Q9GZX7); experiment: Validation qHTS assay for inhibitors of Activation Induced Cytidine Deaminase (AID): AID signal (AID 1347429)
Outline: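 In this coupled qHTS, AID deaminates a FRET-labelled ssDNA substrate in the presence of UDG over 4 hr at room temperature. Compounds span up to 114 uM final.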

[17] = Primary qHTS for inhibitors of La Crosse Virus (LACV) - induced cell death in SH-SY5Y cells (AID 1508616);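 note: top concentration of the series differs between compounds; higher means more rescue of cells from virus-induced death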
Outline: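 Readout was luminescence from ATPLite 1step added after a 6-day LACV infection (0.01 MOI) of SH-SY5Y cells that had received pin-transferred compound 24 hr after seeding.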

[18] = target: Papain (Carica papaya) (UniProt P00784); experiment: Primary qHTS assay for inhibitors of the protease papain (AID 1645873);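 note: papain turnover of Z-FR-AMC read as the AMC fluorescence gain over 10 min; series mostly up to about 50 µM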
[19] = target: Rap guanine nucleotide exchange factor 4 (Homo sapiens) (UniProt Q8WZA2); experiment: Confirmatory qHTS for antagonist of cAMP-regulated guanine nucleotide exchange factor 4 (EPAC2) (AID 1645885); note: potency is the fitted concentration of half-maximal effect; nearly all actives have a fitted effect of over 25% in size
[20] = target: Glutathione peroxidase 1 (Homo sapiens) (UniProt P07203); experiment: Primary qHTS Assay for Inhibitors of Recombinant Selenoprotein Glutathione Peroxidase 1 (GPX1) (AID 1845191); note: nearly all actives have a fitted effect of over 65% in size
Glutathione peroxidase 1 (Homo sapiens), sequence (P07203 whole entry, looked up): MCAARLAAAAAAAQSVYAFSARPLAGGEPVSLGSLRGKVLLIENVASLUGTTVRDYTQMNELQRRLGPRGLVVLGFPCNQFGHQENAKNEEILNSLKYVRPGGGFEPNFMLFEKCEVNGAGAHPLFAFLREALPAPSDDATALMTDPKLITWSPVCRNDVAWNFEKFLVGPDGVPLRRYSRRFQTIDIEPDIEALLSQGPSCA
Outline: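 10 nM GPX1 + cpd, 30 min RT; start w/ 1 mM GSH, 0.5 mM cumene hydroperoxide, 0.5 mM NADPH, 100 nM GR, 0.01% BSA; buffer 50 mM Tris-HCl pH 7.5, 2 mM EDTA, 150 mM NaCl; Fl 340/450, 0 & 15 min.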

[21] = target: Phospholipid hydroperoxide glutathione peroxidase GPX4 (Homo sapiens) (UniProt P36969); experiment: Primary qHTS Assay for Inhibitors of Recombinant Selenoprotein Glutathione Peroxidase 4 (GPX4) (AID 1845192); details: outcome: dose series up to 50 µM unless noted; note: series mostly up to about 50 µM; nearly all actives have a fitted effect of over 65% in size
Phospholipid hydroperoxide glutathione peroxidase GPX4 (Homo sapiens), sequence (P36969 whole entry, looked up): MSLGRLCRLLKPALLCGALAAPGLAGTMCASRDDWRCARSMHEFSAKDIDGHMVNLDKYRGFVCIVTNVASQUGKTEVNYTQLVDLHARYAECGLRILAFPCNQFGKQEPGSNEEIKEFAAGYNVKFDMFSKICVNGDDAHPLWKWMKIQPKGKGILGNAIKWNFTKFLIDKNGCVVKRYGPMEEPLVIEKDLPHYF
Outline: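 NADPH consumption, followed by fluorescence at 340/450 nm between 0 and 15 min, reports GPX4 activity via coupled glutathione reductase (100 nM). Enzyme 200 nM was pre-exposed to compound 30 min; 0.5 mM cumene hydroperoxide and 1 mM GSH served as substrates.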

[22] = target: Luciferin 4-monooxygenase (Photinus pyralis) (UniProt P08659); experiment: Primary firefly luciferase (FLuc) qHTS assay for identification of artifact compounds. (AID 1845220); note: nearly all actives have a fitted effect of over 60% in size
Outline: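 Cell-free, 1536-well qHTS. Buffer pH 7.6 with 0.01% Tween-20 and 0.05% BSA; 10 uM D-luciferin, 10 uM ATP; 10 nM P. pyralis luciferase; luminescence after 5 min.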

[23] = Primary fluorescence-based thiol-reactive (MSTI) qHTS assay for identification of artifact compounds. (AID 1845221);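 note: series mostly up to about 54 µM; thiol-reactive compounds lower the probe fluorescence signal; nearly all actives have a fitted effect of over 65% in size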
Outline: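 qHTS titration of compound; 4 uM MSTI, PBS pH 7.4, 2% DMSO; 1 h RT, dark; fluorescence 525/598 nm; normalized to Acetyl-MSTI and MSTI; 4-parameter Hill fit.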

[24] = Primary redox qHTS assay for identification of artifact compounds. (AID 1845223)
Outline: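 Amplex Red (25 uM) and HRP (250 mU/mL) in HBSS, with compounds for 15 min, then 250 uM DTT for 30 min, room temperature, dark. Fluorescence 525/598 nm read; normalized to DMSO and 10 uM DA3003; Hill fit.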

[25] = qHTS for Inhibitors of Plasmodium falciparum (CP250) proliferation (AID 504320)
Outline: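 Erythrocytes infected with P. falciparum line (0.3% parasitemia, 2.5% hematocrit final) incubated with compounds 72 h at 37 °C, 5% CO2; SYBR Green lysis buffer added, fluorescence read next day. Normalized to 0.29 uM artemisinin and DMSO.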

[26] = target: Atrial natriuretic peptide receptor 1 (Homo sapiens) (UniProt P16066); experiment: Natriuretic polypeptide receptor (hNpr1) antagonism - Pilot CMLD screen (AID 1347052; calls by dose curve;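 note: HEK293 cells with hNpr1 stimulated by hNppA peptide at 0.1 nM; cGMP level read as GloSensor luciferase luminescence after agonist stimulation; series mostly up to about 9.2 µM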)
Atrial natriuretic peptide receptor 1 (Homo sapiens), sequence (P16066 whole entry, looked up): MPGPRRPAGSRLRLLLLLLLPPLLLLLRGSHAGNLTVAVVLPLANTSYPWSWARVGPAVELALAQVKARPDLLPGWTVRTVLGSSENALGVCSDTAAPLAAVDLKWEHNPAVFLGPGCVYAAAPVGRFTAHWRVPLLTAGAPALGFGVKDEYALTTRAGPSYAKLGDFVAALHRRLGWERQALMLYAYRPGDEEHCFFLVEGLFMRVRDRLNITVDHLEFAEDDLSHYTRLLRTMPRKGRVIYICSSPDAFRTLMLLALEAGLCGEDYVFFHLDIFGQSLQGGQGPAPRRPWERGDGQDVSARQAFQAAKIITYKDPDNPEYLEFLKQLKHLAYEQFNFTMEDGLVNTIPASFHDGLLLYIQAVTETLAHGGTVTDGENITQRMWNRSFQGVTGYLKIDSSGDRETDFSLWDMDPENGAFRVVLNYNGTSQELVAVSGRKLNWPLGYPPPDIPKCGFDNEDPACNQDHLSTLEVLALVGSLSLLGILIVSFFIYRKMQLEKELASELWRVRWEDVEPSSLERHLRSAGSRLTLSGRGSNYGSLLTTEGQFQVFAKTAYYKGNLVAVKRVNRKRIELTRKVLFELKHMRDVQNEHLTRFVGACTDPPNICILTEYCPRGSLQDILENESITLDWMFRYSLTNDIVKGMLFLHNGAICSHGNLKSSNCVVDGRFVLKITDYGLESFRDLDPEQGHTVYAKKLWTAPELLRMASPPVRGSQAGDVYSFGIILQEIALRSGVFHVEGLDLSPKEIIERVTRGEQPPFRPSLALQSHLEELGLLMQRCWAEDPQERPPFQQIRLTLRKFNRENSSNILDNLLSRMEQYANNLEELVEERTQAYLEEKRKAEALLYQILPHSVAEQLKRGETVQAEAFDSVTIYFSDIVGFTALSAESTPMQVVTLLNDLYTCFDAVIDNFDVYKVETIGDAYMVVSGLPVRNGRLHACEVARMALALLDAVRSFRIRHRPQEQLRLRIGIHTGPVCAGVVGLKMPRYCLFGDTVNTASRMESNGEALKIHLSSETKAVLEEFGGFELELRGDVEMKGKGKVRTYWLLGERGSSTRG

[27] = target: Furin (Homo sapiens) (UniProt P09958); experiment: Furin counterscreen qHTS for Zika virus inhibitors (AID 1347149); note: nearly all actives have a fitted effect of over 70% in size; note: potency is the fitted concentration of half-maximal effect
Furin (Homo sapiens), sequence (P09958 whole entry, looked up): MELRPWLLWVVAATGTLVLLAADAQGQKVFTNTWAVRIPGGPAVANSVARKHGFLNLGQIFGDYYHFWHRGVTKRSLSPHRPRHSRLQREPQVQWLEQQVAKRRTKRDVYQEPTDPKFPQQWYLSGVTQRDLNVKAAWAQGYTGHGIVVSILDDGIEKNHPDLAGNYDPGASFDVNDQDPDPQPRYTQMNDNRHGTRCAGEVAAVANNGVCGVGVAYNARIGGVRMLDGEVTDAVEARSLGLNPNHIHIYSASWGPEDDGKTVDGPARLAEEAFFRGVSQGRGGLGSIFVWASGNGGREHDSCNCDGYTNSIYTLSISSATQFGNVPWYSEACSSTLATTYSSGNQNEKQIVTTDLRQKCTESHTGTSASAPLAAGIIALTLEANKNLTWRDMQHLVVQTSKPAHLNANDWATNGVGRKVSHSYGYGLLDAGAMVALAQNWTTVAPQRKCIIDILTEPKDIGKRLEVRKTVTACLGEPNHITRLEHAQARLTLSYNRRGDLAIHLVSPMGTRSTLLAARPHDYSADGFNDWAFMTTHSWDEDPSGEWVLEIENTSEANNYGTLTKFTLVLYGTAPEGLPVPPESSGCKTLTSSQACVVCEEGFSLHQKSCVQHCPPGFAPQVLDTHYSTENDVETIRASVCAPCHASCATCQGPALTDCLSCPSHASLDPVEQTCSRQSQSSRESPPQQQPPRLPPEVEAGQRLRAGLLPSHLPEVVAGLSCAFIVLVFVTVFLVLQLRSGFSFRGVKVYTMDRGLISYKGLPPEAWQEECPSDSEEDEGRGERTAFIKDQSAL
Outline: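 Fluorogenic cleavage of BOC-RVRR-AMC (2 microM final, Km ~15 µM) was monitored (ex 340, em 450 nm) at 37C after 15 min RT preincubation of 5 nM furin with compounds in HEPES pH 7.0 buffer with CaCl2 and Triton X-100. Percent inhibition was fitted to a 4-parameter Hill curve.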

In the case of `C/C=C/CC(C)C(O)C1C(=O)NC(CC)C(=O)N(C)CC(=O)N(C)C(CC(C)C)C(=O)NC(C(C)C)C(=O)N(C)C(CC(C)C)C(=O)NC(C)C(=O)NC(C)C(=O)N(C)C(CC(C)C)C(=O)N(C)C(CC(C)C)C(=O)N(C)C(C(C)C)C(=O)N1C` (centres undefined), the outcome [1] is reported as “inactive”, the Potency [2] is reported as “inactive” and the Potency [3] is reported as “inactive”. The outcome [4] was “inactive”, the outcome [5] was “inactive” and the outcome [6] was “inactive”. For the same molecule, the outcome [7] was “inactive”, the outcome [8] was “inactive” and the Potency [9] was “inactive”. The Potency [10] was “inactive”, the Potency [11] was “inactive” and the Potency [12] was “inactive”. For the same molecule, the Potency [13] was “inactive”, the outcome [14] was “inactive” and the outcome [15] was “inactive”. For the same molecule, the Potency [16] was “inactive”, the outcome [17] was “inactive” and the Potency [18] was “inactive”. The Potency [19] was 7.84 µM (active), the Potency [20] was “inactive” and the Potency [21] was “inactive”. For the same molecule, the Potency [22] was “inactive”, the Potency [23] was “inactive” and the Potency [24] was “inactive”.
In the case of `C[C@]12C[C@@](C)(C=C1C=Cc1ccc(C(F)(F)F)cc1)C(=O)C[C@H]2c1ccc(C(F)(F)F)cc1`, the Potency [25] is reported as “inactive” and the Potency [26] is reported as “inactive”.
For `O=C(COc1ccc(F)cc1)Nc1ccccc1C(=O)OCc1cc(=O)n2nc(C3CC3)sc2n1`, the Potency [27] was “inactive”.
For `COc1cccc([C@H]2NC(=O)CC=C[C@H](C)[C@@H](c3cccc(OC)c3)NC(=O)CC=C[C@H]2C)c1`, the Potency [25] was “inactive” and the Potency [26] was “inactive”.
For `C#CCN1C(=O)[C@]2(OC[C@@H]3Cc4ccccc4[C@@H]3C=C2C)c2ccccc21`, the Potency [25] was “inactive” and the Potency [26] was “inactive”.
With `CCCCCCCCCC(=O)N[C@H](CCCN=C(N)N)C(=O)N[C@@H](C(=O)N[C@H](CCCCN)C(=O)N[C@@H](CCCN=C(N)N)C(=O)CCl)C(C)C` the Potency [27] was 0.0891 µM (active).
With `O=S(=O)(N[C@H]1CO[C@H]2[C@@H]1OC[C@@H]2Nc1nccc(-c2ccc3c(c2)OCO3)n1)c1ccc2ccccc2c1` the Potency [27] was 55.5 µM (active).
In the case of `COc1cccc2c1[C@H](C=Cc1ccccc1)[C@@H]([C@H](O)CN=[N+]=[N-])OC2`, the Potency [25] is reported as “inactive” and the Potency [26] is reported as “inactive”.
With `COc1cc2c(cc1OC)[C@@H]1O[C@](CCCCN3C(=O)c4ccccc4C3=O)(C2)Oc2c1c(=O)oc1ccc(F)cc21` the Potency [25] was “inactive” and the Potency [26] was “inactive”.
In the case of `CSc1nc(N)c2ncn([C@@H]3O[C@H](COP(=O)(O)OP(=O)(O)OP(=O)(O)O)C(O)[C@H]3O)c2n1` (some centres undefined), the Potency [9] is reported as 50.1 µM (active).
In the case of `NC(N)=Nc1ccc(O[C@H]2C[C@@H](Oc3ccc(N=C(N)N)cc3)[C@H](N=C(N)N)C[C@@H]2N=C(N)N)cc1`, the Potency [27] is reported as 1.26 µM (active).
In the case of `O=C1C2=C(Nc3ccccc3SC2c2ccc(Cl)c(Cl)c2)c2ccccc21` (centres undefined), the Potency [27] is reported as “inactive”.
With `C[C@@H]1CC[C@H]2C(=O)N(CC3CCCCC3)C[C@H](O)CN2[C@@H]1c1ccc(Br)cc1` the Potency [25] was “inactive” and the Potency [26] was “inactive”.
In the case of `COc1cccc([C@H]2NC(=O)C[C@@H]3C[C@@H](C)[C@@H](c4cccc(OC)c4)N3C(=O)C=CC[C@@H]2C)c1`, the Potency [25] is reported as “inactive” and the Potency [26] is reported as “inactive”.
